Reference: article PMC7862700, “An all-to-all approach to the identification of sequence-specific readers for epigenetic DNA modifications on cytosine”

Columns and labels:
Experiment in all cases: DAPPL (digital affinity profiling via proximity ligation, sequencing); 10 mM Tris-HCl pH 7.5, 50 mM NaCl, 1 mM DTT, 4% glycerol, room temperature, 30 min; GST-TFs on glutathione beads, 16-mer random dsDNA library, 0.1% formaldehyde crosslink after washing; high values mean tight binding
FLI1 = target: T1, FLI1 (Homo sapiens, UniProt Q01543 1-452); details: protein: recombinant; tags: N-terminal GST; dsDNA, one strand shown
T1 sequence: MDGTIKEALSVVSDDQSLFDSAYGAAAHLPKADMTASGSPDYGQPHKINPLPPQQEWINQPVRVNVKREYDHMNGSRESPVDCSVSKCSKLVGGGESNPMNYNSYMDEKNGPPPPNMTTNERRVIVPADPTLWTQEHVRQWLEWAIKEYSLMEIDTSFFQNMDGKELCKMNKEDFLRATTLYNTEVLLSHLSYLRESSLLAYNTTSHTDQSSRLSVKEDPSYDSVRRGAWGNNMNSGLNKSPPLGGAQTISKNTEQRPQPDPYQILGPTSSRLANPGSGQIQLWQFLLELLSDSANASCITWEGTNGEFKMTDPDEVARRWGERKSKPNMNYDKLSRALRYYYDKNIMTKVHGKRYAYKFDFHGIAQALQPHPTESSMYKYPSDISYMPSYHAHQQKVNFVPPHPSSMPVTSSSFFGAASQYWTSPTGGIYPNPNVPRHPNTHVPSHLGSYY
In short: (§1)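 Pools of DNA-barcoded human transcription factors, expressed in yeast as GST fusions on glutathione beads and combined with a tag-only sample, were incubated with 200 nmole of a 16-mer random double-stranded DNA library. Incubation took 30 min at room temperature in Tris/NaCl/DTT/glycerol buffer and was followed by washing, 0.1% formaldehyde crosslinking, proximity ligation (BsaI/T4 ligase, 1 h, 37 °C), PCR amplification and sequencing on an Illumina NextSeq500. Binding signal is the ratio of a hexamer's read frequency for a factor to its frequency for the tag-only sample.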

ELK1 = target: T2, ELK1 (Homo sapiens, UniProt P19419 1-428); details: protein: recombinant; tags: N-terminal GST; dsDNA, one strand shown
T2 sequence: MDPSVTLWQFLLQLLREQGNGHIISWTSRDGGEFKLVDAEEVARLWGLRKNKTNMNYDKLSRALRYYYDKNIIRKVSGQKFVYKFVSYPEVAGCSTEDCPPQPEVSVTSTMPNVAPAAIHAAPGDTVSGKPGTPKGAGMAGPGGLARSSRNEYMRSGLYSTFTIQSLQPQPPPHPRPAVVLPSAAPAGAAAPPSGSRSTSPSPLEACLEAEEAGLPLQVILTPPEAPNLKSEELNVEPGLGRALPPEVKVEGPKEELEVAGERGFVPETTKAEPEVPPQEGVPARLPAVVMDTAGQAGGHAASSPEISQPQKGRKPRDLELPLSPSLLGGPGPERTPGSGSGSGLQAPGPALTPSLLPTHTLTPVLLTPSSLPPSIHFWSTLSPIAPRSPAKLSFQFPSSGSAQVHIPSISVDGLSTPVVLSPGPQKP
In short: as §1

GABPA = target: T3, GABPA (Homo sapiens, UniProt Q06546 1-454); details: protein: recombinant; tags: N-terminal GST; dsDNA, one strand shown
T3 sequence: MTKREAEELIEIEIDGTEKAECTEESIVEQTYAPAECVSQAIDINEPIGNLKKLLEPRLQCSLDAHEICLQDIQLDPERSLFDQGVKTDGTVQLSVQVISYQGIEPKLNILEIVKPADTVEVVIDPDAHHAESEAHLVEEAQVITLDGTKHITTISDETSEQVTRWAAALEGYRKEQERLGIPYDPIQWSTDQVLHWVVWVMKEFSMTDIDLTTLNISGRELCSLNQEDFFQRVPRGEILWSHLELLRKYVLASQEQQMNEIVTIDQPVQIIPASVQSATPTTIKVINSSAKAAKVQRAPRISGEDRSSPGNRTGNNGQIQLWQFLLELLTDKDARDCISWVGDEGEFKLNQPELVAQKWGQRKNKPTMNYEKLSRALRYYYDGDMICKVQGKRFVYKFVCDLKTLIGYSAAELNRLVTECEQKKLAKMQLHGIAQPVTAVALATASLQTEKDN
In short: as §1

ERG = target: T4, ERG (Homo sapiens, UniProt P11308 1-479); details: protein: recombinant; tags: N-terminal GST; dsDNA, one strand shown
T4 sequence: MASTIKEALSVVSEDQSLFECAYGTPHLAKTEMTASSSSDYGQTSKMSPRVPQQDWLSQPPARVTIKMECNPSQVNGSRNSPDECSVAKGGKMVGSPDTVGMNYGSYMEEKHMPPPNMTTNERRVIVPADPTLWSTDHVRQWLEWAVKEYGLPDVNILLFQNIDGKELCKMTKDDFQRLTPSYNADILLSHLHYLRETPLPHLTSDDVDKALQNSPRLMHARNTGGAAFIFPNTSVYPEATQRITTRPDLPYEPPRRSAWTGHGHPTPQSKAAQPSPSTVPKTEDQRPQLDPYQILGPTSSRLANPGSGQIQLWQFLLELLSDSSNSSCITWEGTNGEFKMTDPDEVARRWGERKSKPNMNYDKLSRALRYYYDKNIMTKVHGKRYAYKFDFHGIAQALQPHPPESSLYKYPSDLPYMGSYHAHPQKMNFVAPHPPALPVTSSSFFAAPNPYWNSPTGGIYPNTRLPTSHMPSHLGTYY
In short: as §1

ELF1 = ELF1 (Homo sapiens, UniProt P32519 1-619); details: protein: recombinant; tags: N-terminal GST; dsDNA, one strand shown
Chain of ELF1 (P32519 whole entry): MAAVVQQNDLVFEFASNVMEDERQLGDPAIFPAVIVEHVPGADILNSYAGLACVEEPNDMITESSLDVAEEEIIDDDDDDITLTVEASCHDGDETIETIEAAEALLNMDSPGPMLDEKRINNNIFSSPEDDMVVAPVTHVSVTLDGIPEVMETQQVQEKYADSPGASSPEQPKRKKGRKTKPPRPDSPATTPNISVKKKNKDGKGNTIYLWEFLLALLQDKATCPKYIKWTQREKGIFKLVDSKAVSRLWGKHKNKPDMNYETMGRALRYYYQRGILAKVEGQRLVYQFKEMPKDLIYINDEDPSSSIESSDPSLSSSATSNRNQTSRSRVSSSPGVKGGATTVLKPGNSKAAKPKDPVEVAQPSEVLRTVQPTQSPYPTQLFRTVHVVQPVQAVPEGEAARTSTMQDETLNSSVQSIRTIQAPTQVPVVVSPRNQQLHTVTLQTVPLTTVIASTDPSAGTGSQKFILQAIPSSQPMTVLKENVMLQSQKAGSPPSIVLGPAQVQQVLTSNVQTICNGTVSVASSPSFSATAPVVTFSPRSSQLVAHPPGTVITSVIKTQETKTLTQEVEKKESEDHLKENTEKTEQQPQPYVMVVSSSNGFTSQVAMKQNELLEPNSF
In short: as §1

EHF = target: T5, EHF (Homo sapiens, UniProt Q9NZC4 1-300); details: protein: recombinant; tags: N-terminal GST; dsDNA, one strand shown
T5 sequence: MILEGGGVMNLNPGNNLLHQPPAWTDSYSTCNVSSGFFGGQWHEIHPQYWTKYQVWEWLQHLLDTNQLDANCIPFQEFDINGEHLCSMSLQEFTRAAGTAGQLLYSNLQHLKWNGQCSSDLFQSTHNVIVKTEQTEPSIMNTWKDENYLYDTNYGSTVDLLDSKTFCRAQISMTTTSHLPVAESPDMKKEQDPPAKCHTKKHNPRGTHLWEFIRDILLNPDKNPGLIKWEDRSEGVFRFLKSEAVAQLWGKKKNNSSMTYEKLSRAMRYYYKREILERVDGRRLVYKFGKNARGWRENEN
In short: as §1

SPI1 = SPI1 (Homo sapiens, UniProt P17947 1-270); details: protein: recombinant; tags: N-terminal GST; dsDNA, one strand shown
In short: as §1

SPIB = SPIB (Homo sapiens, UniProt Q01892 1-262); details: protein: recombinant; tags: N-terminal GST; dsDNA, one strand shown
Chain of SPIB (Q01892 whole entry): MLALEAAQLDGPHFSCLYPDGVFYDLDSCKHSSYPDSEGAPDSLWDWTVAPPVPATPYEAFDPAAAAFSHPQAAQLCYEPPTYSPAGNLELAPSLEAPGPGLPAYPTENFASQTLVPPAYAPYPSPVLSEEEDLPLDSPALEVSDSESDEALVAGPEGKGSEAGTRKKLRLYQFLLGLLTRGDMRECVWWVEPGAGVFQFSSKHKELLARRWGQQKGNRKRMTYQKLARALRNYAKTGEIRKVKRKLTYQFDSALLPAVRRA
In short: as §1

ELK3 = target: T6, ELK3 (Homo sapiens, UniProt P41970 1-407); details: protein: recombinant; tags: N-terminal GST; dsDNA, one strand shown
T6 sequence: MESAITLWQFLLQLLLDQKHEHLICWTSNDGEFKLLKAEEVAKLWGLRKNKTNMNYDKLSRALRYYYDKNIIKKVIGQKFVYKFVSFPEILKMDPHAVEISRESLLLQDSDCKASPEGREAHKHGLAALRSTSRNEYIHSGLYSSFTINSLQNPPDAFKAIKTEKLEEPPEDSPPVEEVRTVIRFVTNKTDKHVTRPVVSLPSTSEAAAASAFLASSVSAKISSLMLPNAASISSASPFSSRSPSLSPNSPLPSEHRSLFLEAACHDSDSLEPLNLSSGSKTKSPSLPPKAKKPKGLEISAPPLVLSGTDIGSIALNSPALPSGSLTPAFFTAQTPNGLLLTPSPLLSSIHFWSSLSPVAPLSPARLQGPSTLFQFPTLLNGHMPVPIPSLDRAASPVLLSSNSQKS
In short: as §1

FEV = target: T7, FEV (Homo sapiens, UniProt Q99581 1-238); details: protein: recombinant; tags: N-terminal GST; dsDNA, one strand shown
T7 sequence: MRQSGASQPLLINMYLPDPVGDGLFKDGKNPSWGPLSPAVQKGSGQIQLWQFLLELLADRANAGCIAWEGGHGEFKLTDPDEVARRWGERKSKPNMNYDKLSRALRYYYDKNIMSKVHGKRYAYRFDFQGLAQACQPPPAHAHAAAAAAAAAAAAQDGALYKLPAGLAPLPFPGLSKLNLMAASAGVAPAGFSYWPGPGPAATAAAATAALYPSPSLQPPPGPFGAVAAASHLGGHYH
In short: as §1

ETV5 = ETV5 (Homo sapiens, UniProt P41161 1-510); details: protein: recombinant; tags: N-terminal GST; dsDNA, one strand shown
Chain of ETV5 (P41161 whole entry): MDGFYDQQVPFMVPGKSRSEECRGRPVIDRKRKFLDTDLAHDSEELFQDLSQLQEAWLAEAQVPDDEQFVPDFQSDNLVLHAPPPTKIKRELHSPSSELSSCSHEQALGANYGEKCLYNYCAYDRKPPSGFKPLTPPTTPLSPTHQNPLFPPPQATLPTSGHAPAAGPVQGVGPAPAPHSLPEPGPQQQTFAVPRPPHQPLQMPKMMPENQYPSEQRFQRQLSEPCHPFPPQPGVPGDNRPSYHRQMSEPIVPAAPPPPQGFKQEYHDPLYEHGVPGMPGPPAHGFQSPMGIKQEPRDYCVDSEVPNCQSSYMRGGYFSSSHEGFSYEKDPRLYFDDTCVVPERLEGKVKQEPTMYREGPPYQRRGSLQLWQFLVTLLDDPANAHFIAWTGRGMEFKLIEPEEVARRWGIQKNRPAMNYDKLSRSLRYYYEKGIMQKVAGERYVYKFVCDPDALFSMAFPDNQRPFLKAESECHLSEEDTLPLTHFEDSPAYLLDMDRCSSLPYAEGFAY
In short: as §1

HSF1 = HSF1 (Homo sapiens, UniProt Q00613 1-529); details: protein: recombinant; tags: N-terminal GST; chain copies: 3; dsDNA, one strand shown
Chain of HSF1 (Q00613 whole entry): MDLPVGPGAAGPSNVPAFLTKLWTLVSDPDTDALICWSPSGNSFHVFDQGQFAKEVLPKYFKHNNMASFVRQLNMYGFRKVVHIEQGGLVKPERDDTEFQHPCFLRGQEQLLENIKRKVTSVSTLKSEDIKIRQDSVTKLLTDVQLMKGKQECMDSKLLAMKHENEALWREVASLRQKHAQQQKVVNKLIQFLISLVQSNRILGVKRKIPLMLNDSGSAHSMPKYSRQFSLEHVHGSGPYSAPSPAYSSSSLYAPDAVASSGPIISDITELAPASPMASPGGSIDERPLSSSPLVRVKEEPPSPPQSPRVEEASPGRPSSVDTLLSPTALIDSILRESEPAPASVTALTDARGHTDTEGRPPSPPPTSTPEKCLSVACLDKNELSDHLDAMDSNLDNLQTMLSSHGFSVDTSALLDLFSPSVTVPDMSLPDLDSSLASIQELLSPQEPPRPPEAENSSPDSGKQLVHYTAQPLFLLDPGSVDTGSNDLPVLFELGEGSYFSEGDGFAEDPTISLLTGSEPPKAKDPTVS
In short: as §1

SPIC = target: T8, SPIC (Homo sapiens, UniProt Q8N5J4 1-248); details: protein: recombinant; tags: N-terminal GST; dsDNA, one strand shown
T8 sequence: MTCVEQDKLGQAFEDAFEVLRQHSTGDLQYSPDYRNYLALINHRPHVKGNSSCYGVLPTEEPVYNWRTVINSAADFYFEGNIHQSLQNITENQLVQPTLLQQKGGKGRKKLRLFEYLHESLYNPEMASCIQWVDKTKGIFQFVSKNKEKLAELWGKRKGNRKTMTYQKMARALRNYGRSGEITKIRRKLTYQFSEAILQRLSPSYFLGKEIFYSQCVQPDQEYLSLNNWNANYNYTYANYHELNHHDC
In short: as §1

ELF4 = ELF4 (Homo sapiens, UniProt Q99607 1-663); details: protein: recombinant; tags: N-terminal GST; dsDNA, one strand shown
Chain of ELF4 (Q99607 whole entry): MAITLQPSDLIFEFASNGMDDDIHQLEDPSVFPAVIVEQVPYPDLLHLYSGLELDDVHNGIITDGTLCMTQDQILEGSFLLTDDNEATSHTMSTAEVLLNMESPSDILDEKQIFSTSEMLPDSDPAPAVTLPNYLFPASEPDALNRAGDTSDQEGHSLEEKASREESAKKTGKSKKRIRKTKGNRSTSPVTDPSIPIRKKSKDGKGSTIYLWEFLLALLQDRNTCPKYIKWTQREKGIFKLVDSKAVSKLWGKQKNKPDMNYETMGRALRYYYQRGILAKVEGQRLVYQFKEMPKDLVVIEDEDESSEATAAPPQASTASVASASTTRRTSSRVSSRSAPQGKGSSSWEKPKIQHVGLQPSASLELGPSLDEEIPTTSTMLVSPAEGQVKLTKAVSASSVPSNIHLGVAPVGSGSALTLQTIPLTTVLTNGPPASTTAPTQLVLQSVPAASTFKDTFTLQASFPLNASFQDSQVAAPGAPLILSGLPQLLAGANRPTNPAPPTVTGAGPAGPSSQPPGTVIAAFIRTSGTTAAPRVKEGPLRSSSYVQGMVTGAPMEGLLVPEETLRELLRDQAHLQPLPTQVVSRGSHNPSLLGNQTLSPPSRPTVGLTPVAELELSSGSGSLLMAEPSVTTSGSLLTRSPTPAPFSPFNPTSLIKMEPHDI
In short: as §1

ELK4 = target: T9, ELK4 (Homo sapiens, UniProt P28324-2 1-405); details: protein: recombinant; tags: N-terminal GST; dsDNA, one strand shown
T9 sequence: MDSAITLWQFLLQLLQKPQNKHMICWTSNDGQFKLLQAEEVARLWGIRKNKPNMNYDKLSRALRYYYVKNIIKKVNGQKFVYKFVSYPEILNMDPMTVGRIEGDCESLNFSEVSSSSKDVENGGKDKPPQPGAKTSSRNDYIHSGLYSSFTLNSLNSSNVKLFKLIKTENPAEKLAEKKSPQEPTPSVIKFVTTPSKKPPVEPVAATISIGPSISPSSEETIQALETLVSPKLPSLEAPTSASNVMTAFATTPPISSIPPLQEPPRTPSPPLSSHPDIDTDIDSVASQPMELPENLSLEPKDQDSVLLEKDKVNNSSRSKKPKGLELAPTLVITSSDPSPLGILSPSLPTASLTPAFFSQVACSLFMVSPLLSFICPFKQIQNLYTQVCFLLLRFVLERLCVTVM
In short: as §1

ETV2 = target: T10, ETV2 (Homo sapiens, UniProt O00321 1-342); details: protein: recombinant; tags: N-terminal GST; dsDNA, one strand shown
T10 sequence: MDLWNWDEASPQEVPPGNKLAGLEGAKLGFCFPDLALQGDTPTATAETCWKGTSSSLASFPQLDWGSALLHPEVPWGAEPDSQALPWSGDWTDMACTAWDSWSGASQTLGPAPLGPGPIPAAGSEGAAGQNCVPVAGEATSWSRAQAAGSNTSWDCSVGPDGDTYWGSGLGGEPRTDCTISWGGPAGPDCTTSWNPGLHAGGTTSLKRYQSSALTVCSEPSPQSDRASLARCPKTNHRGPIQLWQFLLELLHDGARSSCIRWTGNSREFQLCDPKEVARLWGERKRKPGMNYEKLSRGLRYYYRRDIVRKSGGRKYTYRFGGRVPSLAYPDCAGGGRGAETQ
In short: as §1

ELF3 = target: T11, ELF3 (Homo sapiens, UniProt P78545 1-371); details: protein: recombinant; tags: N-terminal GST; dsDNA, one strand shown
T11 sequence: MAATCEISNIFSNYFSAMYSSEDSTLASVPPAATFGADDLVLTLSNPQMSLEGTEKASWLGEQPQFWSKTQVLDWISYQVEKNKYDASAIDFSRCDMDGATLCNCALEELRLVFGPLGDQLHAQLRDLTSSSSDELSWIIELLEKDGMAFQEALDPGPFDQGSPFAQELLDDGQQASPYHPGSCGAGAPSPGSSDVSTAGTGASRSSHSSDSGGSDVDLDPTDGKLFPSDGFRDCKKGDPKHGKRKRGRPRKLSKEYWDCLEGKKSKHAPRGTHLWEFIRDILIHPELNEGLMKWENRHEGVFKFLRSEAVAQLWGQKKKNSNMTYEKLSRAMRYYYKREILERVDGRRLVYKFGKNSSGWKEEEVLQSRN
In short: as §1

CRX = CRX (Homo sapiens, UniProt O43186 1-299); details: protein: recombinant; tags: N-terminal GST; dsDNA, one strand shown
Chain of CRX (O43186 whole entry): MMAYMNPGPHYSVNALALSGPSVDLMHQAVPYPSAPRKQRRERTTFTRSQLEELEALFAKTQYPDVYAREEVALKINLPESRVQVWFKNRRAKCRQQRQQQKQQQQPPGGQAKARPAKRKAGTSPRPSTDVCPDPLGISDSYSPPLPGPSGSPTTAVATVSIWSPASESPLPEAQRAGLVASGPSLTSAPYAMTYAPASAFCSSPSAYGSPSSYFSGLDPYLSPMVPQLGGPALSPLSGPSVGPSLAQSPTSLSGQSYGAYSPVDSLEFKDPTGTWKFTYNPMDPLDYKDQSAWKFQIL
In short: as §1

ETV1 = ETV1 (Homo sapiens, UniProt P50549 1-477); details: protein: recombinant; tags: N-terminal GST; dsDNA, one strand shown
Chain of ETV1 (P50549 whole entry): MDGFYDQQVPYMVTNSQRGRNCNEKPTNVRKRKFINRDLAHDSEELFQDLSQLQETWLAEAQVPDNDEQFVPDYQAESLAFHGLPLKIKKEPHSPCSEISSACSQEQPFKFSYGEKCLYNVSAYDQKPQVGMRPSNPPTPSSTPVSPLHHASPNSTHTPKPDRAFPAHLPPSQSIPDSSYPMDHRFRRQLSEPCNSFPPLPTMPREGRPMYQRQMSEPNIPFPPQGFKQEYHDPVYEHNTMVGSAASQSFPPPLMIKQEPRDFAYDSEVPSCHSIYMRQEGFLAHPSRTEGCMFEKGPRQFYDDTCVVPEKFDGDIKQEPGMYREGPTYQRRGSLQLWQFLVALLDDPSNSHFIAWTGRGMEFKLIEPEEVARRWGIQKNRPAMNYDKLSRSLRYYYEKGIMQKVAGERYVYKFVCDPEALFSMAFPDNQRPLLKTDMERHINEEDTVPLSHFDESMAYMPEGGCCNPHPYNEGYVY
In short: as §1

With TATGGT the binding signal (FLI1) was 1.38 fold enrichment (6-mer frequency, TF over GST control), the binding signal (ELK1) was 1.3 fold enrichment (6-mer frequency, TF over GST control) and the binding signal (GABPA) was 1.32 fold enrichment (6-mer frequency, TF over GST control). The binding signal (ERG) was 1.22 fold enrichment (6-mer frequency, TF over GST control), the binding signal (ELF1) was 1.37 fold enrichment (6-mer frequency, TF over GST control) and the binding signal (EHF) was 1.39 fold enrichment (6-mer frequency, TF over GST control). The binding signal (SPI1) was 1.28 fold enrichment (6-mer frequency, TF over GST control), the binding signal (SPIB) was 1.3 fold enrichment (6-mer frequency, TF over GST control) and the binding signal (ELK3) was 1.17 fold enrichment (6-mer frequency, TF over GST control). The binding signal (FEV) was 1.24 fold enrichment (6-mer frequency, TF over GST control), the binding signal (ETV5) was 1.38 fold enrichment (6-mer frequency, TF over GST control) and the binding signal (HSF1) was 1.16 fold enrichment (6-mer frequency, TF over GST control). For the same sequence, the binding signal (SPIC) was 1.49 fold enrichment (6-mer frequency, TF over GST control), the binding signal (ELF4) was 1.34 fold enrichment (6-mer frequency, TF over GST control) and the binding signal (ELK4) was 1.44 fold enrichment (6-mer frequency, TF over GST control). For the same sequence, the binding signal (ETV2) was 1 fold enrichment (6-mer frequency, TF over GST control), the binding signal (ELF3) was 1.5 fold enrichment (6-mer frequency, TF over GST control) and the binding signal (CRX) was 1.29 fold enrichment (6-mer frequency, TF over GST control). For the same sequence, the binding signal (ETV1) was 1.27 fold enrichment (6-mer frequency, TF over GST control).
